Measurements from PubChem BioAssay AID2391 (Southern Research Specialized Biocontainment Screening …, 2010).
Out of some 310,000 compounds screened, about 410 (0.13%) were called active. Inconclusive results (about 2%) are left out. The rule behind the calls is not given here. Only a sample is shown. Entries with a potency or affinity are not part of this list.

Assay: inhibition of RSV-induced cytopathic effect – HEp-2 cells, primary 10 µM value included (AID 2391)
Conditions: at 10 µM, stronger effect = higher value

CPE inhibition, inactive:
O=C(/C=C/c1c(Cl)cccc1Cl)Nc1ccncc1 15.2%
CN(C)c1ccc(NC(=O)/C=C/c2ccccc2Cl)cc1 4.05%
CCCCNCc1cc(Br)c(OCC(=O)N2CCOCC2)c(OC)c1 0.24%
O=C(O)Cc1ccc(NC(=O)c2ccc3c(c2)C(=O)N(Cc2ccco2)C3=O)cc1 1.76%
O=C(Nc1ccc2c(c1)CCC2)C1CCCN(c2ncccn2)C1 (stereo not drawn) -1.9%
Cc1cccc(-c2nc(CSCC(=O)N3CCN(Cc4ccc5c(c4)OCO5)CC3)c(C)o2)c1 4.52%
CCOc1ccc(NC(=NCc2ccc3c(c2)OCO3)SC2CC(=O)N(c3ccccc3)C2=O)cc1 (stereo not drawn) 1.98%
O=C1CC(SC(=NCc2ccc3c(c2)OCO3)Nc2ccccc2)C(=O)N1c1ccccc1 (stereo not drawn) 3.83%
O=C(O)c1ccc(N2C(=O)CC(SC(=NCc3ccc4c(c3)OCO4)Nc3ccccc3)C2=O)cc1 (stereo not drawn) 5.3%
CCOc1ccc(NC(=NCc2ccc3c(c2)OCO3)SC2CC(=O)N(c3ccc(OCC)cc3)C2=O)cc1 (stereo not drawn) 2.56%
COc1ccc(CN2C(=O)c3cccnc3C2=O)cc1S(=O)(=O)N(C)c1cccc(C)c1 1.8%
O=C(Nc1ccc(Cn2cccn2)cc1)c1ccc(COc2cccc(Br)c2)cc1 -0.58%
Cc1ccc(C(=O)NCC2CCCN2S(=O)(=O)c2cccs2)cc1C (stereo not drawn) 1.81%
CCC(C)c1ccc2oc(-c3ccc(NC(=O)c4ncn[nH]4)cc3)nc2c1 (stereo not drawn) 9.89%
Cc1ccc(-c2nc3cc(NC(=O)C(C)C)ccc3o2)cc1C 14.6%
CCCC(=O)Nc1cccc(-c2nc3cc(C)c(C)cc3o2)c1 1.54%
Cc1ccc(-c2nc3cc(NC(=O)C(C)C)ccc3o2)cc1 4.38%
CCC(C)NCC(=O)Nc1ccc(-c2nc3cc(NC(=O)CNC(C)CC)ccc3o2)cc1 (stereo not drawn) 1.28%
CCCC(=O)Nc1ccc(-c2nc3cc(C)ccc3o2)cc1 40.7%
Clc1ccc(CSc2ccc(-c3cccnc3)nn2)cc1 20.4%
Cc1c(C(=O)OCC(=O)Nc2c(C)n(C)n(-c3ccccc3)c2=O)oc2ccccc12 0.38%
Cc1cc(OCC(O)CN2CCCC2)cc(C)c1Cl (stereo not drawn) -0.91%
CC(C)n1c(SCC(=O)N2CCCC2)nc2c1c(=O)n(C)c(=O)n2C -0.46%
CCCN(Cc1nnc(-c2ccccc2Cl)o1)C(=O)c1oc2ccccc2c1C 44%
O=C(c1ccccc1)c1cc([N+](=O)[O-])ccc1N1CCCC1 3.67%
S=c1nccc(-c2cccs2)[nH]1 5.75%
O=C1c2ccccc2NC2(CCCC2)N1N=C1CCCC1 2.08%
O=C1CC(NCc2ccccc2F)C(=O)N1c1ccccc1 (stereo not drawn) 0.44%
Cc1ccc(NC(=O)CCS(=O)(=O)c2cccc3nonc23)c(Cl)c1 0.71%
COC(=O)c1ccc(Cn2nnc3ccccc3c2=O)o1 4.91%
COC(=O)c1ccc(CSc2nc3ccccc3c(=O)n2CC(C)C)o1 4.85%
Cc1c(C)c2ccc(OCC(=O)Nc3nccs3)cc2oc1=O 20.3%
COc1ccc(OC)c(N(C(=O)c2ccco2)C(C(=O)NC2CCCC2)c2ccc(N3CCOCC3)cc2)c1 (stereo not drawn) 1.32%
CCOc1ccc(/C=C2\SC(=S)N(NS(=O)(=O)c3ccccc3)C2=O)cc1OC 2.94%
COc1cc(/C=C2\SC(=S)N(NS(=O)(=O)c3ccccc3)C2=O)ccc1O 4.97%
CN1CCN(C(=O)c2cc(Cl)cc(Cl)c2NC(=O)c2ccco2)CC1 0.57%
O=C(Nc1ccc(NC(=O)c2cc3ccccc3o2)cc1)c1ccc2c(c1)OCCO2 6.03%
Cc1cc(NC(=O)c2cc3ccccc3o2)ccc1NC(=O)c1ccccc1 5.86%
Cc1ccc(N(CC(=O)NCCc2ccc(F)cc2)S(=O)(=O)c2ccc(Cl)c([N+](=O)[O-])c2)c(C)c1 3.85%
Cc1cc(C)c2nc(N3CCC(C(=O)NCCCN4CCCCC4)CC3)sc2c1 21.9%
Cc1cccc(S(=O)(=O)Nc2ccc(-c3cn4ccccc4n3)cc2)c1 21%
COC(=O)Cn1c(=NC(=O)c2cccc(OC)c2)sc2cc(OC)ccc21 1.97%
Nc1c(C(=O)N/N=C/c2ccc(Cl)cc2)cnn1-c1ccccc1 0.12%
NNC(=O)c1cc(-c2ccccc2)sc1N 1.27%
OCCC1CN(Cc2cccn2-c2nccs2)CCN1Cc1ccccc1 (stereo not drawn) -1.03%
CC(C)CCN1CCN(Cc2cccn2-c2nccs2)CC1CCO (stereo not drawn) 1.17%
COc1ccc(Cn2nnnc2C(c2cccs2)N2CCOCC2)cc1 (stereo not drawn) 0.05%
CC(=O)Nc1ccc(NC(=O)c2c(C)nn(Cc3ccccc3)c2Cl)cc1 5.46%
Cc1nn(-c2ccccc2Cl)c(Cl)c1/C=N/Nc1cccc(C(=O)O)c1 3.47%
Cc1nn(-c2ccccc2Cl)c(Cl)c1/C=N/Nc1nc2ccccc2s1 4.62%
CCC(C(=O)Nc1c2c(nn1C(C)(C)C)CS(=O)(=O)C2)c1ccccc1 (stereo not drawn) 1.09%
Cn1ccnc1SCc1ccc(Cl)cc1Cl 1.17%
N#Cc1c(-c2ccccc2Cl)noc1/C=C/Nc1ccc(C(=O)O)cc1 2.42%
CN(C)/C=C/c1onc(-c2c(Cl)cccc2Cl)c1C#N 1.69%
O=C(c1ccccc1Sc1c(Cl)cccc1[N+](=O)[O-])N1CCOCC1 4.6%
COc1ccc(/C(C)=N/NC(=O)C2C3CCCCC32)c(OC)c1 (stereo not drawn) -0.16%
CCc1ccc(OCC(=O)Nc2ccc3c(c2)OCCO3)cc1 0.88%
Cc1ccc2c(c1)cc(CN(Cc1cccs1)C(=O)c1ccco1)c1nnnn12 4.88%
Cc1ccc2c(c1)cc(CN(Cc1ccco1)C(=O)N1CCOCC1)c1nnnn12 -0.68%
O=C(c1ccc(Cl)c(S(=O)(=O)N2CCCC2)c1)N1CCOCC1 4.9%
O=c1[nH]c(CNCc2cccnc2)nc2ccccc12 1.68%
CCC1C(=O)n2nc(-c3ccccc3)cc2N=C1C (stereo not drawn) 0.9%
Cc1cc(NC(=O)COC(=O)c2oc3c(Cl)cccc3c2C)no1 2.63%
Cc1cccc(NS(=O)(=O)c2cc(C(=O)OCC(=O)Nc3cc(C)on3)ccc2C)c1 -0.1%
Cc1cc(NC(=O)c2c(Cl)cccc2Cl)no1 -0.16%
Cc1cc(NC(=O)COC(=O)c2cc(S(=O)(=O)N(C)c3ccccc3)ccc2Cl)no1 0.4%
Cc1cc(NC(=O)COc2ccc(N(C)S(=O)(=O)c3ccccc3)cc2)no1 0.18%
Cc1cc(NC(=O)COC(=O)c2ccc(NS(=O)(=O)c3ccc(C)c(C)c3)cc2)no1 0.64%
O=C(CNC(=O)c1ccc(Br)o1)NNC(=O)c1cccc(Cl)c1 -2.18%
O=C1N=c2ccccc2=C1c1sc(NS(=O)(=O)c2ccccc2)nc1O 4.47%
CCOC(=O)N1CCC(N2CCCC(CO)(Cc3ccccc3C)C2)CC1 (stereo not drawn) 0.07%
CC(=O)c1cccc(NC(=O)c2csc3c2CCCCC3)c1 13.4%
N#Cc1ccccc1CSc1ncccc1C(=O)O -0.85%
CCOC(=O)C1=C(NC(=S)NC(=O)c2ccccc2)c2ccccc2CC1(C)CC (stereo not drawn) 43.2%
CCOC(=O)C1=C(NC(=S)NC(=O)c2ccccc2)c2ccccc2CC1(C)C 7.06%
CCOc1cc(/C=C2\SC(=NC)N(C)C2=O)c(Br)cc1OC(C)=O 1.71%
Cc1cccc(C)c1OCc1n[nH]c(=S)o1 0.21%
Cc1ccc2c(c1)COc1c3ccc(C(=O)N[C@@H](CO)C(C)C)cc3nn1-2 15%
Cc1ccc2c(c1)COc1c3ccc(C(=O)NC(C)C)cc3nn1-2 16.2%
CCN(CC)CCN(Cc1cc2cc3c(cc2[nH]c1=O)OCO3)C(=S)NCc1ccco1 -1.07%
CCOC(=O)CN1C(=O)N[C@@H](c2cccc(F)c2)C(C(=O)OC)=C1C 9.26%
CCOC(=O)CN1C(=O)N[C@@H](c2ccccc2)C(C(C)=O)=C1C 2.81%
OC(CNC1CCCC1)COc1ccc(Cl)cc1 (stereo not drawn) -0.21%
COc1ccc(OC)c(CN2CCC(CO)(CCOc3ccccc3)CC2)c1 -2.58%
O=C(Nc1nc2c(s1)CCCC2)c1cccc(S(=O)(=O)N2CCCc3ccccc32)c1 7.22%
O=C(COc1ccccc1)Nc1nc2c(s1)CCCC2 14%
O=C(CCCc1cccs1)Nc1nc2c(s1)CCCC2 1.81%
COc1ccc(OCC(=O)Nc2nc3c(s2)CCCC3)cc1 6.78%
O=C(Nc1nc2c(s1)CCCC2)c1cccs1 14.3%
O=C(Nc1nc2c(s1)CCCC2)c1ccc(S(=O)(=O)N2CCCc3ccccc32)cc1 1.63%
COC(=O)c1ccc(C(C(=O)NC2CCCCC2)N(Cc2ccc(F)cc2)C(=O)Cc2cccs2)cc1 (stereo not drawn) 7.57%
CC(=O)OCCNC(=O)Cn1cnc2c1c(=O)n(C)c(=O)n2C 0.79%
COc1ccc(C2CC(C(F)(F)F)n3nc(C(N)=O)c(Cl)c3N2)cc1OC (stereo not drawn) 3.38%
